Records with an inconclusive call do not appear. The source made the active and inactive calls. The call rests on the fitted dose curve; in most records, active means well fitted inhibition curve with a large enough effect; inconclusive means small, poorly fitted or top-dose-only effect; inactive means flat fitted curve, though single readings scatter.
Columns and labels:
Assay in all cases: qHTS profiling for inhibitors of Plasmodium falciparum proliferation (AID 504749); further: nearly all actives have a fitted effect of over 60% in size
Settings in all cases: P. falciparum in erythrocytes, SYBR Green DNA, 72 h; series mostly up to 28.7 µM
CP268 = tested on: CP268
In short: (§1)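 Quantitative HTS: compounds pinned into medium, infected erythrocytes added (0.3% parasitemia, 2.5% hematocrit), 72 h culture at 37 C under 5% CO2. Saponin/Triton lysis with SYBR Green I, overnight RT, then fluorescence read.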

CP269 = tested on: CP269
In short: as §1

CP286 = tested on: CP286
In short: as §1

CP266 = tested on: CP266
In short: as §1

CP291 = tested on: CP291
In short: as §1

CP315 = tested on: CP315
In short: as §1

CP325 = tested on: CP325
In short: as §1

CP297 = tested on: CP297
In short: as §1

CP305 = tested on: CP305
In short: as §1

Measured: Potency
Potency means the concentration at half of the fitted maximal effect.

CO/N=C1\CN(c2nc3c(cc2F)c(=O)c(C(=O)O)cn3C2CC2)CC1CN (stereo unspecified)
active: CP268 12 µM | CP269 5.36 µM | CP286 7.94 µM

CCCCCCCCCCCCCCNCCO
active: CP286 3.55 µM
inactive: CP266 | CP269 | CP291 | CP315 | CP325

O=C(CCCN1CCC(O)(c2ccc(Br)cc2)CC1)c1ccc(F)cc1
inactive: CP266 | CP297

COC(=O)[C@H]1[C@H]2C[C@H]3c4[nH]c5ccccc5c4CCN3C[C@H]2CC[C@@H]1O
inactive: CP266 | CP268 | CP269 | CP291 | CP297 | CP305 | CP315 | CP325

CC(=O)N/N=C/c1ccc([N+](=O)[O-])o1
inactive: CP266 | CP268 | CP269 | CP286 | CP291 | CP305 | CP315 | CP325

c1ccc(CNCCNCc2ccccc2)cc1
active: CP297 12 µM
inactive: CP315

CNCCC(Oc1ccccc1C)c1ccccc1 (stereo unspecified)
inactive: CP269 | CP286 | CP291 | CP297 | CP315 | CP325

NC(CS)C(=O)O (stereo unspecified)
inactive: CP315

CCN(CC)CCNC(=O)COc1ccc(Cl)cc1
inactive: CP266 | CP268 | CP269 | CP291 | CP305 | CP315 | CP325

O=C1OCCN1/N=C/c1ccc([N+](=O)[O-])o1
inactive: CP266 | CP269 | CP297 | CP315 | CP325

CN(C)C(=S)SC(=S)N(C)C
inactive: CP266
active: CP269 10.7 µM | CP286 11.2 µM | CP305 15.1 µM | CP325 15.1 µM

CCCCCCCCCCOCC(O)CN (stereo unspecified)
inactive: CP266 | CP269 | CP315

CN1CCN(C(c2ccccc2)c2ccccc2)CC1
inactive: CP266 | CP268 | CP286 | CP297 | CP305 | CP315

CCOC(=O)COc1ccc2c(C)c(CCN(CC)CC)c(=O)oc2c1Cl
inactive: CP266 | CP268 | CP269 | CP286 | CP291 | CP297 | CP305 | CP315 | CP325

C#C[C@]1(O)CC[C@H]2[C@@H]3CCc4cc(OC5CCCC5)ccc4[C@H]3CC[C@@]21C
inactive: CP268 | CP269 | CP286 | CP291 | CP297 | CP305 | CP315 | CP325

c1ccc(-c2ccc(C(c3ccccc3)n3ccnc3)cc2)cc1 (stereo unspecified)
active: CP297 6.75 µM | CP315 16.9 µM

O=c1c(-c2ccccc2)c1-c1ccccc1
active: CP286 7.94 µM

CCOC(=O)/C=C(C)/C=C/C=C(C)/C=C/c1c(C)cc(OC)c(C)c1C
inactive: CP266 | CP268 | CP269 | CP291 | CP297 | CP305 | CP315 | CP325

CN=C(NC#N)Nc1ccc(C2=NNC(=O)CC2C)cc1 (stereo unspecified)
inactive: CP266 | CP268 | CP269 | CP291 | CP297 | CP305 | CP315 | CP325

Oc1c(I)cc(Cl)c2cccnc12
inactive: CP266 | CP268 | CP269 | CP286 | CP297 | CP305 | CP315 | CP325

NC(=NCCCCCCN=C(N)/N=C(\N)Nc1ccc(Cl)cc1)/N=C(\N)Nc1ccc(Cl)cc1
active: CP266 3.79 µM | CP268 1.51 µM | CP269 1.2 µM | CP286 0.398 µM | CP291 1.35 µM | CP297 2.13 µM | CP305 1.2 µM | CP315 1.07 µM | CP325 1.9 µM

c1ccc(OCc2ccc(CCCN3CCOCC3)cc2)cc1
inactive: CP266 | CP268 | CP269 | CP286 | CP291 | CP297 | CP305 | CP315 | CP325

Clc1ccc2c(c1)CCc1cccnc1C2=C1CCNCC1
active: CP286 10 µM

Oc1ccc(O)cc1
inactive: CP268 | CP291

CCCN1CCCC[C@H]1C(=O)Nc1c(C)cccc1C
inactive: CP266 | CP269 | CP286 | CP291 | CP315

CCCCc1nc(Cl)c(CO)n1Cc1ccc(-c2ccccc2-c2nn[nH]n2)cc1
inactive: CP268 | CP297

CCCOC(C(=O)OC1CCN(C)CC1)(c1ccccc1)c1ccccc1
inactive: CP266 | CP297 | CP315

O=C(Nc1ccc(Oc2ccc(Cl)cc2)c(Cl)c1)c1cc(I)cc(I)c1O
inactive: CP266 | CP268 | CP269 | CP286 | CP291 | CP297 | CP305 | CP315 | CP325

Source: PubChem BioAssay (NCATS)
